# Assay results taken from the supplement of paper PMC9334596.
# Several values for one entry are separate records, joined by “and”; a condition that tells them apart may be missing. Equal entries are not always repeated. In all, about 5,300 compounds were measured (“PER2::LUC luminescence relative to vehicle control”: median about 0.96, highest 2% from about 1.3 on). This is one part of a sample in which the highest values are shown more often than they occur.
# System: mPer2Luc MEF
# Assay: PER2::LUC luminescence relative to vehicle control (fold of vehicle); higher = higher PER2::LUC reporter signal
# Settings: 10 µM
# How it was run: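 In 384-well plates, ~3000 mPer2Luc reporter mouse embryonic fibroblasts per well were cultured in DMEM with 10% FBS at 37 °C and 5% CO2 for 48 h before compounds from commercial libraries were added at 10 μM. ONE-Glo luciferase readings were taken 24 h and 30 h after treatment. Each value is PER2::LUC luminescence given as fold of vehicle control.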
Structure (SMILES),PER2::LUC luminescence (time after treatment 24 h),PER2::LUC luminescence (time after treatment 30 h)
CC1(C)[C@@H](O)CC[C@]2(C)[C@H]3C(=O)C=C4[C@@H]5C[C@@](C)(C(=O)O)CC[C@]5(C)CC[C@@]4(C)[C@]3(C)CC[C@@H]12,1.22 and 0.966,1.5 and 0.907
CCOc1ccc(Oc2ccc(OCc3cc(F)ccc3F)cc2)c(N)c1,1.03,0.887
CC1(C)S[C@@H]2[C@H](NC(=O)Cc3ccccc3)C(=O)N2[C@H]1C(=O)O,1.06 and 1.17,1.72 and 0.949
CC(C)NC[C@@H](O)COc1ccc(CC(N)=O)cc1,1.01,0.958
OC[C@H]1O[C@@H](n2cnc3c(N[C@H]4CCC[C@@H]4O)ncnc32)[C@@H](O)C1O (stereo partly drawn),1.25,0.88
COCCCOc1ccnc(C[S+]([O-])c2nc3ccccc3[nH]2)c1C (stereo not drawn),1.15 and 1.39 and 1.44,1.12 and 1.68 and 1.47
CCCCC(=O)O[C@]1(C(=O)CO)[C@@H](C)C[C@H]2[C@@H]3CCC4=CC(=O)C=C[C@]4(C)[C@@]3(F)[C@@H](O)C[C@@]21C,0.684 and 0.795,1.37 and 1.15
FC(F)(F)c1ccccc1-n1ccnc1,0.975,0.907
NCC(O)CC(=O)O (stereo not drawn),1.23 and 1.06,1.56 and 0.991
COc1cc(O)c2c(=O)c(O)c(-c3ccccc3)oc2c1,0.99,1.06
Cc1ccc(O)c(N=Nc2ccccc2)n1,1.05,0.998
CCCCC[C@H](O)/C=C/[C@@H]1[C@@H](C/C=C\CCCC(=O)O)[C@H](O)C[C@H]1O,1.1,1.1
CC(C)=CCC[C@@H](C)[C@H]1CC[C@@]2(C)C3=C(CC[C@]12C)[C@@]1(C)CC[C@H](O)C(C)(C)[C@@H]1CC3,1.06,0.995
Cc1nc2ccccc2n1Cc1ccc(Cl)cc1,0.361,0.307
O=C(Nc1ccccc1)Nc1ccccc1,1.57,1.44
COc1cnc(NS(=O)(=O)c2ccc(N)cc2)nc1,0.926,1
CC(=O)O[C@H](CC(=O)O)C[N+](C)(C)C,1.03,0.967
CNc1ccccc1C(=O)N1CCc2c([nH]c3ccccc23)C1=O,1.56,1.79
NS(=O)(=O)c1ccc(-c2c(-c3ccccc3)noc2C(F)F)cc1,1.04,1
CCO[C@H]1CN(C2CCC(O)(c3ccc4c(c3)OCO4)CC2)C[C@@H]1NC(=O)CNC(=O)c1cccc(C(F)(F)F)c1 (stereo partly drawn),0.97,0.88
COc1cccc(OC)c1C(=O)N[C@@H]1C(=O)N2[C@@H]1SC(C)(C)[C@@H]2C(=O)O,0.867,0.823
CC1(C)[C@@H](OC(=O)CCC(=O)O)CC[C@]2(C)[C@H]3C(=O)C=C4[C@@H]5C[C@@](C)(C(=O)O)CC[C@]5(C)CC[C@@]4(C)[C@]3(C)CC[C@@H]12,0.965 and 0.646,0.891 and 1.01

Structure (SMILES),PER2::LUC luminescence (time after treatment 24 h),PER2::LUC luminescence (time after treatment 30 h)
C=C[C@@](C)(O)CC[C@H]1C(=C)CC[C@H]2C(C)(C)CCC[C@]12C,0.946,0.911
COc1cc2c(c(OC)c1OC)-c1ccc(OC)c(=O)cc1[C@@H](NC=O)CC2,0.938,0.84
OC[C@H]1O[C@@H](O[C@H]2[C@H](O)[C@@H](O)[C@@H](O)O[C@@H]2CO)[C@H](O)[C@@H](O)[C@@H]1O,0.982,0.927
C#CCCC(=O)O,1.07,0.985
O=C(NCC1(c2nc(-c3ccccc3)cs2)CCOCC1)c1cccc(-c2noc(C(F)(F)F)n2)c1,0.923,0.884
OCC12COC(c3ccc(F)cc3)N1C(c1ccc(F)cc1)OC2 (stereo not drawn),1.07,1.03
CCC[C@@H]1C[C@@H](C(=O)N[C@@H]([C@H]2O[C@H](SC)[C@H](O)[C@@H](O)[C@H]2O)[C@@H](C)O)N(C)C1,0.932 and 0.965,0.909 and 0.803
COc1cccc(-c2ccc(NC(=O)C3=C(C(=O)O)CCC3)c(F)c2)c1,1.43,1.75
CC1(C)CCC(C)(C)c2cc(C(=O)Nc3ccc(C(=O)O)cc3)ccc21,1.64,1.67
CC(=O)OC/C=C(C)/C=C/C=C(C)/C=C/C1=C(C)CCCC1(C)C,0.964,0.832
CC(=O)OC[C@@]1(O)C[C@@]23CC[C@@H]4c5ccoc5C=C[C@@]4(C)[C@@H]2CC[C@@H]1C3,1.02,0.958
CN1c2ccccc2C(=O)N2CCc3c([nH]c4ccccc34)C21 (stereo in doubt),0.589,0.628
O=C(Nc1ccc(Cl)cc1)c1cc(Br)ccc1O,0.822,0.728
CC(C)C[C@H](NC(=O)OCc1ccccc1)C(=O)N[C@@H](CC(C)C)C(=O)NCC(=O)CNC(=O)[C@H](CC(C)C)NC(=O)[C@H](CC(C)C)NC(=O)OCc1ccccc1,1.01,0.909
CCN1CCC[C@H]1CNC(=O)c1c(OC)ccc(Br)c1OC,1.03,0.993
C[C@H]1CC[C@@H](C(C)(C)O)CC2=C1CC[C@@H]2C,1.46,1.05
O=c1ncccn1[C@@H]1O[C@H](CO)[C@@H](O)[C@H]1O,0.999,1.07
CCCCOc1ccc(CC(=O)NO)cc1,1.01,1.01
COc1c2c(cc3occ(-c4ccc5c(c4)OCO5)c(=O)c13)OC(C)(C)C=C2,0.833,0.876
C=C1C[C@@]23CC[C@H]4[C@@](C)(CCC[C@@]4(C)C(=O)O)[C@@H]2CC[C@]1(O)C3,0.886,1.12
COc1ccc2[nH]c([S@@+]([O-])Cc3ncc(C)c(OC)c3C)nc2c1,1.02 and 1.01 and 1.11,1.01 and 0.923 and 1.08
C/C=C(/C)C(=O)O[C@H]1CC(C)=CC(=O)[C@@]2(C)CC[C@@](O)(C(C)C)[C@H]12,1.01,0.988
